For 22 compounds, AC50 and outcome results are on record in PubChem BioAssay (EPA / NIEHS).

Each structure is given as a SMILES string. Values joined by “and” are separate entries in the source; they are usually repeats but may differ in a detail not shown here. Identical values can stand only once. Results filed as inconclusive are left out. Active and inactive are the calls of the source. Rule for the calls, unless noted: active = hit-call score of the fitted dose curve at least 0.9, where 1 is the maximum; inconclusive = response in the unintended direction; inactive = score below 0.9. *1 amine or outer side, *2 acyl side, *3 side chain or, on linkers, in order; H or OH if unused. Where a SMILES comes first, the peptide text is derived from it. Bridges are numbered along the chain shown (N, C = ends). Roman numbers before positions name the chains, in order. [ ]: non-standard residue; d: D form. Actinocin(9to1) = Cc1c2oc3c(C)ccc(C(=O)[*:1])c3nc-2c(C(=O)[*:2])c(N)c1=O; NMeV = CN[C@H](C(=O)O)C(C)C; Sar = CNCC(=O)O

The target of assay [1] is Cellular tumor antigen p53 (Homo sapiens) (UniProt P04637). Kind of assay: TOX21_p53_BLA_p2_ratio: Tox21 HCT-116 p53 Agonism Beta-lactamase Assay, Ratio, Phase 2 (AID 2283592). Summed up: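 Cleaved-to-uncleaved substrate ratio (460 vs 530 nm) measured in HCT116 cells with an inducible beta-lactamase reporter linked to p53 activity. Compounds incubated 16 h at 37C before 2 h room-temperature CCF4-AM loading.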
Cellular tumor antigen p53 (Homo sapiens), sequence (P04637 whole entry, looked up): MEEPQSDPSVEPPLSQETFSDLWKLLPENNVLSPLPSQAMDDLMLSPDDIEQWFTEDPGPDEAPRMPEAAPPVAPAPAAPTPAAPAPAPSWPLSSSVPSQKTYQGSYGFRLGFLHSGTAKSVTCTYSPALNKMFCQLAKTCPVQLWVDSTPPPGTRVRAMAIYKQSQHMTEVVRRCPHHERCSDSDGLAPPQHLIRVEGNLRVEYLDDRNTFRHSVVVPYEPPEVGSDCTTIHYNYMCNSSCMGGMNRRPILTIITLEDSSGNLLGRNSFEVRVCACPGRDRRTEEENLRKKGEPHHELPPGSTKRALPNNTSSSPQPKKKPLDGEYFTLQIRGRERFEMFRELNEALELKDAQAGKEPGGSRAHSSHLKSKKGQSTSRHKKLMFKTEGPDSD

Assay [2] is described as follows: TOX21_p53_BLA_p3_viability: Viability Assessment in the Tox21 HCT-116 p53 Agonism Beta-lactamase Assay, Phase 3 (AID 2283593).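 Note: cells exposed to compound for 16 h before reading.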 The essentials: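 HCT-116 cells (4000/well) rested 5 h at 37C, then got DMSO compounds by pin tool (217-fold dilution) for 16 h at 37C, 5% CO2. After the bla read, CellTiter-Glo was added and luminescence read at 30 min, room temperature.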

Assay [3] deals with Cellular tumor antigen p53 (Homo sapiens) (UniProt P04637). Kind of assay: TOX21_p53_BLA_p3_ratio: Tox21 HCT-116 p53 Agonism Beta-lactamase Assay, Ratio, Phase 3 (AID 2283596). Summed up:
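Cells were seeded at 4000/well, rested 5 h at 37C, then dosed with DMSO compound solutions (217-fold dilution) for 16 h. CCF4-AM substrate was loaded for 2 h at room temperature, and the 460/530 nm emission ratio was fitted for gain of signal versus DMSO.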

Assay [4] in a line: TOX21_p53_BLA_p4_viability: Viability Assessment in the Tox21 HCT-116 p53 Agonism Beta-lactamase Assay, Phase 4 (AID 2283597).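 Note: hits lower the luminescence signal meaning cytotoxicity.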 Summed up: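 Viability is taken as cellular ATP: after 16 h compound exposure of HCT116 cells and a 2 h room-temperature CCF4-AM substrate step, CellTiter-Glo reagent is added and luminescence is measured 30 min later.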
Assay [5] deals with Cellular tumor antigen p53 (Homo sapiens) (UniProt P04637). Kind of assay: TOX21_p53_BLA_p5_ratio: Tox21 HCT-116 p53 Agonism Beta-lactamase Assay, Ratio, Phase 5 (AID 2283599). Summed up:
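HCT-116 cells carrying a p53-inducible beta-lactamase reporter were seeded at 4000 cells/well and dosed after 5 h with compound in DMSO (217-fold dilution). After 16 h at 37C, CCF4-AM substrate was added for 2 h, and the 460/530 nm emission ratio was scored as gain-of-signal versus DMSO.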

Assay [6] is described as follows: TOX21_p53_BLA_p5_viability: Viability Assessment in the Tox21 HCT-116 p53 Agonism Beta-lactamase Assay, Phase 5 (AID 2283600). The essentials:
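Viability is taken from cellular ATP content, measured by luciferase luminescence in the same wells after the beta-lactamase ratio read. Cells are seeded at 4000 per well and exposed to DMSO-dissolved compounds, diluted 217-fold, for 16 h.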

In assay [7] the target is Cellular tumor antigen p53 (Homo sapiens) (UniProt P04637). Briefly: TOX21_p53_BLA_p4_ratio: Tox21 HCT-116 p53 Agonism Beta-lactamase Assay, Ratio, Phase 4 (AID 2283601). The essentials:
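HCT116 cells carrying an inducible beta-lactamase reporter were plated at 4000 cells/well, rested 5 h, then exposed to compounds in DMSO (217-fold dilution) for 16 h at 37C. CCF4-AM substrate was loaded 2 h at room temperature; 460/530 nm emission ratio scored gain-of-signal versus DMSO.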

For assay [8], the system named is Brachyury (BRA) Protein Expression, Deisenroth Lab, TBXT (gene 6862). Kind of assay: CCTE_Deisenroth_DEVTOX-GLR_legacy_Bra: (Legacy) CCTE's DevTox GLR-Endo Assay Evaluation of Brachyury (BRA) Protein Expression, Deisenroth Lab (AID 2284329; active = hit-call score of the fitted dose curve at least 0.9, where 1 is the maximum; inactive = score below 0.9). The essentials: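 High-content imaging of fixed RUES2-GLR cells after a 48-hour differentiation with two compound exposures yields percent cells whose Bra signal exceeds pluripotent control median by 5x BMAD; values are baseline-corrected to DMSO.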

Assay [9] is described as follows: CCTE_Deisenroth_DEVTOX-GLR_legacy_CellCount: (Legacy) Viability Assessment in CCTE's DevTox GLR-Endo Assay, Deisenroth Lab (AID 2284331; active = hit-call score of the fitted dose curve at least 0.9, where 1 is the maximum; inactive = score below 0.9). The conditions noted are these: actives raise or lower the signal. Summed up:
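Seed RUES2-GLR 24 h; differentiate 48 h, dosing at 0 and 24 h; fix, stain nuclei; image 5 fields/well; count nuclei. Conc. 1 nM - 200 uM, single technical replicate, n=4 experiments; bidirectional fit vs 0.2% DMSO.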

Assay [10] has as its system SRY-box transcription factor 2 (SOX2) Protein Expression, Deisenroth Lab, SOX2 (gene 6657). Kind of assay: CCTE_Deisenroth_DEVTOX-GLR_Endo_SOX2: CCTE's DevTox GLR-Endo Assay Evaluation of SRY-box transcription factor 2 (SOX2) Protein Expression, Deisenroth Lab (AID 2284412). The essentials: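 Endpoint is percent SOX2-positive cells (SOX2+ count/total cells) minus 0.2% DMSO control, from high-content imaging of fixed, nuclear-stained RUES2-GLR cells. Dosing twice at 24 h intervals over 48 h differentiation, 1 nM–200 uM in 10 points.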

Assay [11] concerns Brachyury (BRA) Protein Expression, TBXT (gene 6862). Kind of assay: CCTE_Deisenroth_DEVTOX-GLR_Endo_BRA: CCTE's DevTox GLR-Endo Assay Evaluation of Brachyury (BRA) Protein Expression, Deisenroth Lab (AID 2284417; active = hit-call score of the fitted dose curve at least 0.9, where 1 is the maximum; inactive = score below 0.9). The essentials: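 Percent BRA+ (mesoderm) RUES2-GLR cells after 48 h differentiation with two exposures, 1 nM - 200 uM; 0.2% DMSO control subtracted.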
Assay [12] can be described thus: CCTE_Deisenroth_DEVTOX-GLR_Endo_CellCount: Viability Assessment in CCTE's DevTox GLR-Endo Assay, Deisenroth Lab (AID 2284420; active = hit-call score of the fitted dose curve at least 0.9, where 1 is the maximum; inactive = score below 0.9). The essentials: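 Viability in differentiating RUES2-GLR cultures is scored by fluorescent nuclear counts after 48 h and two 24-hourly chemical treatments, as percent change from the 0.2% DMSO control.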

The AC50 is the concentration at which the activity in the assay is half-maximal.

With `C=C1/C(=C\C=C2/CCC[C@]3(C)[C@@H]([C@H](C)OCCC(C)(C)O)CC[C@@H]23)C[C@@H](O)C[C@@H]1O`, the AC50 was 12.7 µM (active) in assay [1], 14.3 µM (active) in [3], 13.5 µM (active) in [5] and 9970 nM (active) in assay [7]. Moreover, the result in assay [2], in assay [4] and in [6] was inactive.
In the case of `CCCCOC(=O)c1ccc(N)cc1`, the result in assay [1], in assay [2], in assay [3], in [4], in assay [5] and in assay [7] was inactive.
Regarding `O=S(=O)(O)c1cc(I)c(O)c2ncccc12`, the outcome in assay [1], in assay [2], in [3], in assay [4], in assay [5] and in assay [6] was inactive. In [7], the outcome was inactive.
`CCCCCCCCCCC[C@@H](C[C@@H]1OC(=O)[C@H]1CCCCCC)OC(=O)[C@H](CC(C)C)NC=O`: the outcome in [1], in [2], in assay [3], in assay [4], in [5] and in assay [7] was inactive.
Take `Cc1c(N)nc(C(CC(N)=O)NCC(N)C(N)=O)nc1C(=O)NC(C(=O)NC(C)C(O)C(C)C(=O)NC(C(=O)NCCc1nc(-c2nc(C(=O)NCCCN[C@@H](C)c3ccccc3)cs2)cs1)C(C)O)C(O[C@@H]1O[C@@H](CO)[C@@H](O)[C@H](O)[C@@H]1O[C@H]1O[C@H](CO)[C@@H](O)[C@H](OC(N)=O)[C@@H]1O)c1cnc[nH]1` (stereo not given in full): the AC50 in assay [1] was 0.286 µM (active); in assay [3], 0.301 µM (active); in assay [5], 0.43 µM (active); in [7], 193 nM (active). Besides, the outcome in [2], in [4] and in [6] was inactive.
Turning to `O=C1N=C(O)CN1N=Cc1ccc(-c2ccc([N+](=O)[O-])cc2)o1`, the outcome in [1], in assay [2], in assay [3], in assay [4], in assay [5] and in [6] was inactive. For the same compound, the result in assay [7] was inactive.
`CC(CO)Oc1ccccc1` (stereo not given): the outcome in assay [1], in assay [2], in assay [3], in assay [4], in assay [5] and in assay [7] was inactive.
Consider `O=C(NN=Cc1ccc([N+](=O)[O-])o1)c1ccc(O)cc1`, for which the AC50 in assay [1] was 10.2 µM (active); in assay [3] it was 16.2 µM (active); in [5], 15.5 µM (active). Also, the compound was called inactive in assay [2], in [4], in [6] and in [7].
With `Cc1c2oc3c(C)ccc(C(=O)N[C@@H]4C(=O)N[C@H](C(C)C)C(=O)N5CCC[C@H]5C(=O)N(C)CC(=O)N(C)[C@@H](C(C)C)C(=O)O[C@@H]4C)c3nc-2c(C(=O)N[C@@H]2C(=O)N[C@H](C(C)C)C(=O)N3CCC[C@H]3C(=O)N(C)CC(=O)N(C)[C@@H](C(C)C)C(=O)O[C@@H]2C)c(N)c1=O` (I: T[dV]P[Sar][NMeV] / II: T[dV]P[Sar][NMeV]; ester I:1-I:C, II:1-II:C; linker I:N-II:N via Actinocin(9to1)), the AC50 is 0.163 nM (active) and 3.91 nM (active) in assay [1]; 40.6 µM (active) in assay [2]; 0.165 nM (active) and 4.24 nM (active) in [3]; 0.0328 nM (active) and 7.71 nM (active) in assay [5]; 0.262 nM (active) and 3.61 nM (active) in assay [7]; 1.54 nM (active) in [8]. Besides, the AC50 in [9] was 0.297 nM (active); in [10], 1.62 nM (active); in assay [11] it was 1.08 nM (active); in assay [12], 0.0148 nM (active). In assay [4], the compound was called inactive.
For the compound `C[C@@H]1C[C@H]2[C@@H]3C[C@H](F)C4=CC(=O)C=C[C@]4(C)[C@@]3(Cl)[C@@H](O)C[C@]2(C)[C@H]1C(=O)COC(=O)C(C)(C)C`, the result in [1], in assay [2], in assay [3], in [4], in assay [5] and in assay [7] was inactive.
Take `COc1cccc(N(C)C(=S)Oc2ccc3c(c2)CCCC3)n1`: the outcome in assay [1], in assay [2], in [3], in assay [4], in assay [6] and in assay [7] was inactive.
As to `NCCCC[C@H](N[C@@H](CCc1ccccc1)C(=O)O)C(=O)N1CCC[C@H]1C(=O)O`, the outcome in assay [1], in assay [2], in assay [3], in assay [4], in assay [6] and in assay [7] was inactive.
As for `CC(C)NCC(O)c1ccc2ccccc2c1` (stereo not given), the outcome in [1], in [2], in assay [3], in [4], in assay [5] and in assay [7] was inactive.
With `CN1[C@@H]2CC[C@H]1CC(OC(c1ccccc1)c1ccccc1)C2` (stereo not given in full), the outcome in [1], in [2], in assay [3], in assay [4], in [6] and in [7] was inactive.
As for `O=S(O)(O)=S`, the outcome in [1], in assay [2], in assay [3], in [4], in assay [6] and in [7] was inactive.
With `CC(=O)O[Si](C)(OC(C)=O)OC(C)=O`, the outcome in assay [1], in assay [2], in [3], in assay [4], in assay [5] and in [7] was inactive.
Consider `CCCCCCCCS`, for which the outcome in [1], in assay [2], in assay [3], in assay [4], in [5] and in [7] was inactive.
Turning to `O=S(O)CO`, the outcome in assay [1], in assay [2], in assay [3], in [4], in assay [5] and in [7] was inactive.
As to `Nc1ccn(C2CO[C@H](CO)O2)c(=O)n1` (stereo not given in full), the AC50 was 5.86e-05 µM (active) in assay [1], 5.96e-05 µM (active) in assay [3], 0.000329 µM (active) in assay [5] and 0.0816 nM (active) in [7]. The outcome in assay [2] and in [4] was inactive.
As to `O=S(=O)(O)CCCS(=O)(=O)O`, the outcome in assay [1], in assay [2], in [3], in assay [4], in assay [5] and in assay [7] was inactive.
As for `CCN(CC)C(=O)Nc1ccc(OCC(O)CNC(C)(C)C)c(C(C)=O)c1` (stereo not given), the result in assay [1], in [2], in [3], in assay [4] and in assay [6] was inactive.
As to `O=NN(CCCl)C(=O)NC1CCCCC1`, the outcome in [1], in assay [2], in assay [3], in assay [4] and in assay [6] was inactive.
